Consider 14 molecules from PubChem BioAssay (NCI).

The panel holds about 83,000 compounds, 20% with a hit somewhere; the sample as a whole holds those more often.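 Note: values are percent growth. 100 is the growth of untreated cells, values between 100 and 0 indicate rising inhibition; between -100 and 0 indicates cell death.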 A number with no mark means an inactive call. Activity calls are given as the source filed them. Rule for the calls: active = growth percent below 10; inactive = the rest.

The subject of this test is IGROV1 ovarian. Briefly: NCI-60 one-dose screen, 48 h (100 = growth as untreated, 0 = no growth, -100 = all killed). Particulars: 10 µM unless noted.
On to `CN(C)CCCNC(=O)c1cncnc1Nc1ccc2c(ccn2Cc2cccc(F)c2)c1`, for which the growth was 90.1%. Next, `CCOC(=O)/C(=C(/C)NCC(C)C)c1cc(O)c(O)c2c(C)cc(=O)[nH]c12`: 61%; `COc1ccc(Nc2ncc(C#N)c(NCCCNC(=O)C3CCC3)n2)cc1`: 54.4%; `C=C1SC(=Nc2ccccc2Cl)N(C(=O)c2sc3ccccc3c2Cl)C1(C)C`: 297%. `CN1CC(c2ccc(Br)cc2)C(C(=O)c2ccc(Br)cc2)C12C(=O)Nc1ccccc12` (centres undefined): the growth was 62.6%. Next, `CC(C)Cc1nc(Nc2ccccc2)[nH]c(=O)c1C#N`: 71.4%; `CC(C)(C)c1ccc(S(=O)(=O)Oc2ccc(-c3sc4cc(OS(=O)(=O)c5ccc(C(C)(C)C)cc5)ccc4c3C(=O)c3ccc(OCCN4CCCCC4)cc3)cc2)cc1`: 101%. The result for `Nc1ncccc1O` reads 67.2%. Next, `COc1cc(C[C@H]2COc3cc(O)cc(O)c3C2=O)ccc1O`: 41.3%; `CCN(CC)C(=O)CC1=C(C)/C(=C/c2[nH]c(-c3ccc[nH]3)cc2OC)N=C1C`: 30.6%.

In the case of `COc1ccc(C2CC(c3ccccc3)=NN2C(=O)c2cc(OC)c(OC)c(OC)c2)cc1O` (centres undefined), the growth is 3.37% (active). Take `C[C@@H]1CN(c2cnc(C(=O)Nc3cc(F)cc4cccnc34)cn2)C[C@H](C)N1`: the growth is 78.9%. Next, `O=C(Nc1cc(Cl)ccc1O)c1ccccc1Nc1ccnc(C(F)(F)F)c1`: 1.77% (active); `O=c1ccc2ccc(OCCN3CCCCC3)cc2o1`: 110%.
